Screens from PubChem.
Rows were chosen to be rich in hits. Some 3.1% of all compounds tested hit in one or more screens of this group.
ELG1 repair inh – ELG1-dependent DNA repair inhibition; HEK293T ELG1-luciferase reporter, luminescence, 16 h; DNA damage induced by 5-fluorouridine; Potency, µM (doses to about 46.1 µM), hits mostly inhibitors; 2.3% of 330,000 active; AID 504467; further: nearly all actives have a fitted effect of over 55% in size
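In this reporter screen, reduction of luminescence relative to DMSO vehicle indicated activity. Compounds and 5-fluorouridine were added together to 2,000 cells per well, incubated for 16 hr at 37 °C, then developed with ONE-Glo.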
IL-2 act – IL-2 activation | 0.065% of 360,000 active | IL-2 activation reporter assay, cell-based qHTS; stimulated with anti-CD3/CD4/CD28 beads; in transgenic mouse T cells | AID 652025 | activation, % (series mostly up to about 46 µM); in the data active means activation above about 50%; inconclusive means mostly about 30% to 49%
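Quantitative HTS in unstimulated transgenic mouse T cells, with memory T cells as non-tolerant control and PMA/ionomycin as tolerance-bypass control. Compound pretreatment lasted 60 minutes before 18 h bead stimulation; EGFP/DsRed fluorescence read.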
Nrf2 activator – activates Nrf2 signaling; AREc32 ARE-luciferase reporter (MCF7-derived line), luminescence, 24 h; Potency, µM (doses to about 46.1 µM), usual class: activators; 0.31% of 410,000 active; further: nearly all actives have a fitted effect of over 65% in size
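Quantitative high-throughput format: AREc32 reporter cells, 1000 per well, received compound by pin transfer and were incubated 24 hr at 37 deg C, 5% CO2, before Steady-Glo luminescence detection.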
BRCA1 expr up – increases BRCA1 expression; MCF7-BRCA1-FFLuc reporter, luminescence, 48 h; response scale: scaled: vehicle 0%, 10 µM genistein 100%; Potency, µM (series often up to 46.1 µM), actives largely listed as activators; 1.1% of 380,000 active; AID 624202; further: nearly all actives have a fitted effect of over 80% in size
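Cells: MCF7-BRCA1-FFLuc, 2000/well. Exposure: 48 h, 37 °C, 5% CO2. Read: luminescence, 15 min post-substrate. Controls: genistein 10 microM (maximal activation), DMSO (neutral).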
Of the large screens only hits and unclear results are named; the others gave an inactive call. Unless noted, the call rests on the fitted dose curve; in most records, active means well fitted curve in the direction sought with a large enough effect; inconclusive means small, poorly fitted or top-dose-only effect, or another doubt; inactive means no such curve, though single readings can be large; an effect the other way counts as inactive or inconclusive.

O=C(Cn1nnc(-c2ccccc2)n1)NC1CCS(=O)(=O)C1 (centres undefined)	none
COc1ccc(NC(=O)c2cccc(S(=O)(=O)N3CCCCCC3)c2)cc1	ELG1 repair inh 21µM
COc1ccc(CNC(=O)c2cc3cccc4c3n2CC(C)S4)cc1 (centres undefined)	none (no result: ELG1 repair inh, IL-2 act, BRCA1 expr up)
Fc1cccc(Cl)c1/C=C/c1cnc2ccccc2n1	ELG1 repair inh inconclusive, Nrf2 activator 3.55µM
COc1cc(COCC(O)CN2CCN(CCN3C(=O)c4cccc5cccc(c45)C3=O)CC2)cc(OC)c1OC (centres undefined)	ELG1 repair inh 12µM
COC(=O)c1ccc(NC(=O)c2cccc(OC)c2)cc1	ELG1 repair inh inconclusive, BRCA1 expr up 2.5µM
CC(=O)Oc1ccc(N(C(C)=O)S(=O)(=O)c2cccs2)c2ccccc12	ELG1 repair inh 15µM
O=[N+]([O-])c1ccc(O)c(C=Nc2ccc3c(c2)OCCO3)c1	ELG1 repair inh inconclusive, BRCA1 expr up 11.2µM
Oc1ccc(N=Nc2ccccc2)cc1	ELG1 repair inh inconclusive, BRCA1 expr up 8.9µM
O=C(Nc1cc(=O)c2ccccc2o1)N1CCOCC1	ELG1 repair inh 5.8µM
CCOC(=O)N1CCC(NC(=O)c2cnn(-c3cccc(F)c3)c2-n2cccc2)CC1	none (no result: ELG1 repair inh, IL-2 act, BRCA1 expr up)
COc1ccc(C(=O)Nc2ccc(Cl)c(S(=O)(=O)Nc3ccccc3OC)c2)cc1	ELG1 repair inh inconclusive
O=C(/C=C/c1ccc(-c2ccccc2[N+](=O)[O-])o1)c1ccc(Br)cc1	Nrf2 activator 2.5µM
COC(=O)c1sccc1NC(=O)c1ccc(C)o1	Nrf2 activator inconclusive
CCC1(c2ccc(Cl)cc2)NC(=O)N(CC(=O)NCc2ccc(F)cc2)C1=O (centres undefined)	none
COc1ccc2oc(=O)c(C(=O)NCC3CCCO3)cc2c1 (centres undefined)	ELG1 repair inh inconclusive
COc1cccc(/C=C2/SC(=S)N(CC(=O)Nc3nccs3)C2=O)c1	none (no result: ELG1 repair inh, IL-2 act, Nrf2 activator)
Cc1ccc(C(=O)NCC(=O)N(C)Cc2ccccc2C)s1	BRCA1 expr up 11µM (no result: ELG1 repair inh)
Cc1ccc2c(c1)-c1onc(C(=O)N(C)c3ccc(F)cc3)c1CO2	none (no result: ELG1 repair inh, IL-2 act)
C/C(=N\NC(=O)c1ccccc1C)c1cccc([N+](=O)[O-])c1	ELG1 repair inh inconclusive
CCOC(=O)c1c(NC(=O)C(=O)N/N=C/c2ccc(O)c(OC)c2)sc2c1CCCCC2	ELG1 repair inh 14.6µM
CCOCCc1nn2c(=O)cc(COC(=O)c3ccc4c(c3)OCO4)nc2s1	none (no result: ELG1 repair inh, IL-2 act, BRCA1 expr up)
CCc1nc2c(OCc3ccc(F)c(F)c3)cccn2c1N(C)C(=O)c1cccs1	none (no result: ELG1 repair inh)
COCCOC(=O)C1=C(C)NC(C)=C(C(=O)OC(C)C)C1c1cccc([N+](=O)[O-])c1 (centres undefined)	ELG1 repair inh 12µM
CCN=C1S/C(=C\c2cc(OCC)c(O)cc2Br)C(=O)N1CC	ELG1 repair inh 18µM
Cc1cc(C(=O)N2C(C)CCCC2C)no1 (centres undefined)	none
CSc1ccc(CCNC(=O)C2CCCN(c3ncnc4c3nc3n4CCCCC3)C2)cc1 (centres undefined)	ELG1 repair inh 8.2µM
O=C(CCc1ccccc1)Nc1cccnc1Cl	ELG1 repair inh inconclusive
CCC1CCCCN1C(=O)CSc1nnc(-c2ccco2)o1 (centres undefined)	ELG1 repair inh inconclusive, BRCA1 expr up 3.2µM
CC(C)(C)NC(=O)C(c1cccc2ccccc12)n1c(=O)c(-c2cc3ccccc3[nH]2)nc2ccccc21 (centres undefined)	none (no result: ELG1 repair inh, Nrf2 activator, BRCA1 expr up)
O=C(c1cn(CCOc2ccc(Cl)cc2)c2ccccc12)C1CCCCC1	none (no result: ELG1 repair inh, IL-2 act, BRCA1 expr up)
CCc1ccc(C(=O)c2cn(CC(=O)Nc3ccc(C)c(C)c3)c3ccccc3c2=O)cc1	none (no result: ELG1 repair inh, IL-2 act)
Cc1cnc(NC(=O)NCC2CCCC(CNC(=O)Nc3ncc(C)s3)C2)s1 (centres undefined)	ELG1 repair inh 21µM
CCC(C)Sc1oc(-c2ccco2)nc1S(=O)(=O)c1ccc(C)cc1 (centres undefined)	none (no result: ELG1 repair inh, IL-2 act, BRCA1 expr up)
COc1ccc(NC(=O)NC(=O)c2ccccc2)cc1	ELG1 repair inh inconclusive, BRCA1 expr up 1.1µM
Cc1ccnc(SCC(=O)c2ccc(Br)cc2)c1C#N	ELG1 repair inh inconclusive, Nrf2 activator 2.2µM
COc1cc(SC)ccc1C(=O)Nc1ccccn1	ELG1 repair inh inconclusive, Nrf2 activator 12.6µM, BRCA1 expr up inconclusive
CCOC(=O)C1=CC[C@@H](c2ccccc2)N(S(=O)(=O)c2ccc(C)cc2)[C@H]1C=C(C)C	none (no result: ELG1 repair inh)
COc1ccccc1C(=O)Nc1ccccc1C(=O)OCc1cc(=O)n2ccsc2n1	none (no result: ELG1 repair inh, IL-2 act, BRCA1 expr up)
COC(=O)c1ccc(OCCOc2ccccc2)cc1	ELG1 repair inh inconclusive
